Data on 40 compounds can be found in PubChem BioAssay (NCATS).

The structures appear in SMILES notation. A number with no mark means an inactive call.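 Rule for the calls: active = compounds whose dose series gives a full or clear partial fitted curve of increased nuclear translocation; inconclusive = weak partial curve or effect only at the top dose; inactive = no dose-dependent translocation response.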
Potency is the fitted concentration of half-maximal effect.

The target of the assay is Glucocorticoid receptor (Homo sapiens) (UniProt P04150). Description: GR-GFP Redistribution (AID 450). As to conditions: U2OS GR-GFP nuclear translocation, laser cytometry, 2 h. An excerpt: NIH Molecular Libraries Screening Centers Network [MLSCN]
Chain of Glucocorticoid receptor (Homo sapiens) (P04150 whole entry, looked up): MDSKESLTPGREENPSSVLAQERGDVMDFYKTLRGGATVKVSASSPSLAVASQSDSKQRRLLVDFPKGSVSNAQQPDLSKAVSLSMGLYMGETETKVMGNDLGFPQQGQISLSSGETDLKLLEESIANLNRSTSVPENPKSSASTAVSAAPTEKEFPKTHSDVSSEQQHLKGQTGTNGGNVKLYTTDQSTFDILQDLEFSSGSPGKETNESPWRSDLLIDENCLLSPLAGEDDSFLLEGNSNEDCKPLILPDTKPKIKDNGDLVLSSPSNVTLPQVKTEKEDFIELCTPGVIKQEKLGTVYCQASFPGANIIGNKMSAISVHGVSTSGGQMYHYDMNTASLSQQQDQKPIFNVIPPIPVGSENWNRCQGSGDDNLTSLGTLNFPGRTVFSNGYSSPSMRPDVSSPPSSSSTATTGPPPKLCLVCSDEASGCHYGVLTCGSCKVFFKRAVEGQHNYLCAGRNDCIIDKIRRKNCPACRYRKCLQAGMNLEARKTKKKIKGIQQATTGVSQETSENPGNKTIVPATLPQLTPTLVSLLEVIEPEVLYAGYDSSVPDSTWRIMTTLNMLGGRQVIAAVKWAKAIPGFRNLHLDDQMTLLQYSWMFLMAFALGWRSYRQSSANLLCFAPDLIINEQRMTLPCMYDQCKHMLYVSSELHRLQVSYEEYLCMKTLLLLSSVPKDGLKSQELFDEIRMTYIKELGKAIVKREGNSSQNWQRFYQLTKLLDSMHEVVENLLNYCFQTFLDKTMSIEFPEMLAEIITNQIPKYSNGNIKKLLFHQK
NIH Chemical Genomics Center [NCGC]
The glucocorticoid receptor (GR) Redistribution assay (BioImage) enables the visualization of GR cytoplasmic to nuclear translocation by the use of a GR-GFP fusion. GR is normally cytosolic, however ligands such as dexamethasone, cause nuclear translocation where the protein binds to response elements and interacts with various co-factors to modulate transcription. Because both functional agonists and antagonists can induce nuclear translocation, this assay can detect ligands regardless of their effects on gene expression. GR-GFP expressing U20S cells were used here. Dexamethasone was the positive control for translocation and data normalization. Detection of nuclear translocation was performed in 1536-well plates using the Acumen laser scanning plate cytometer (TTP LabTech). Validation of this assay and a detailed protocol have been described.
NCGC Assay Protocol Summary:
GR-GFP U2OS cells were maintained in DMEM with Glutamax and high glucose, 1% v/v penicillin-streptomycin, and 0.5 mg/mL Geneticin. For cell culture, 10% […] fetal bovine serum (FBS) was used (Invitrogen #26140-079). For cell plating 10% dextran, charcoal-stripped FBS (Hyclone SH30068.03) was used. U2OS cells were trypsin treated, suspended in medium, and passed through a 40 um basket filter. The cells were seeded at 600 cells/5 uL/well into clear-bottom black sided 1536-well plates and incubated for approximately 20 hrs, 37degC, 5%, CO2 in a tissue culture incubator. Twenty-three nL of compound was delivered by pin tool and the plates were incubated as above for 2 hrs. The compounds were tested as a 7-point titration ranging from 46 uM to 0.6 nM. The cells were fixed using the Kalypsys Washer/Dispenser station. The fixing protocol involved aspiration of the cell media, addition of 6 uL/well of PBS, aspiration of PBS, addition of 5uL/well of 100% methanol, aspiration of methanol, and addition of 3 uL/well PBS with 1.5 uM propidium iodide (PI). The plates were read by the Acumen Explorer using a 1 x 8 um scan of the whole well area. PI fluorescence triggered the collection of PI and GFP signals. A nuclei population was defined by a 10 to 100 um width and depth filter that eliminated small and large fluorescent particles. Two subpopulations of nuclei were then defined by peak intensity of GFP fluorescence to obtain translocated and untranslocated objects. The number of translocated objects was used for data normalization.
Keywords: NIH Roadmap, MLSCN, MLI, MLSMR, sOGT, qHTS, NCGC
As to `CN(C)C(=O)c1ccc(-c2nc(Nc3ccccc3)c3ccccc3n2)cc1`, the Potency is more than 46 µM.
The figure for `c1ccc2c(NCCN3CCOCC3)nc(-c3ccc4c(c3)OCO4)nc2c1` is more than 46 µM; for `COc1ccc(CNc2cc(-c3cccc(NS(C)(=O)=O)c3)ncn2)c(OC)c1` it is more than 46 µM.
As for `COc1ccccc1CNc1ncnc2ccc(-c3ccc(C(=O)N(C)C)cc3)cc12`, the figure is more than 46 µM; as for `CN1CCN(c2ncc3nc(-c4cccs4)c(=O)n(CCc4ccccc4)c3n2)CC1`, more than 9.22 µM; as for `CCNc1ncc2nc(CCc3ccccc3)c(=O)n(C3CC3)c2n1`, more than 9.22 µM.
For the compound `CN(Cc1ccco1)c1cc(-c2ccc3c(c2)OCO3)ncn1`, the Potency was more than 46 µM.
As for `COc1ccc2[nH]cc(CCNc3ncncc3-c3ccoc3)c2c1`, the figure is more than 46 µM; as for `COCCn1c(=O)c(CCc2ccccc2)nc2cnc(OCc3ccccc3)nc21`, more than 9.22 µM; as for `COC(=O)c1cc(Br)c(=O)n(CCc2ccc(F)cc2)c1`, more than 20.6 µM.
The figure for `Cc1ccccc1-c1ccc2ncnc(NCCN3CCOCC3)c2c1` is more than 46 µM; for `CN(C)c1nc(-c2cccc(C#N)c2)nc2ccccc12` it is more than 46 µM.
As for `CN1CC=C2C(C#N)=C(N)C(C#N)(C#N)[C@H](c3cccc(Cl)c3)C2C1` (stereo not given in full), the figure is more than 20.6 µM; as for `O=c1c(CCc2ccccc2)nc2cnc(N3CCNCC3)nc2n1-c1ccccc1`, more than 9.22 µM; as for `CN(C)c1ncc2nc(CCc3ccccc3)c(=O)n(Cc3cccs3)c2n1`, more than 9.22 µM.
Consider `N#CCCn1c(=O)c(-c2ccc(Cl)cc2)nc2cnc(N3CCOCC3)nc21`, for which the Potency was more than 9.22 µM.
The figure for `c1ccc(Nc2nc(-c3cccnc3)nc3ccccc23)cc1` is more than 46 µM; for `N=C(N)c1ccc(N=Nc2c(O)ccc3c2[nH]c2ccccc23)cc1` it is more than 46 µM.
The figure for `COc1ccc2[nH]cc(CCNc3ncncc3-c3ccccc3C(F)(F)F)c2c1` is more than 46 µM.
Regarding `COc1ccccc1CNc1nc(-c2cccc(NS(C)(=O)=O)c2)nc2ccccc12`, the Potency is more than 46 µM.
As for `COc1ccccc1CNc1ncnc2ccc(-c3cccc(NS(C)(=O)=O)c3)cc12`, the figure is more than 46 µM; as for `O=c1c(-c2ccccc2)nc2cnc(Oc3ccccc3)nc2n1C[C@H]1CCCO1`, more than 9.22 µM.
The figure for `COc1c2ccoc2cc2oc(=O)ccc12` is more than 46 µM; for `Cc1cnc(CNc2ncnc3ccc(-c4ccccc4C)cc23)cn1` it is more than 46 µM.
The figure for `COc1cccc(Cn2c(=O)c(CCc3ccccc3)nc3cnc(N(C)C)nc32)c1` is more than 9.22 µM; for `CCNc1ncc2ncc(=O)n(Cc3ccc(F)cc3)c2n1` it is more than 9.22 µM.
For the compound `COc1cccc(Cn2c(=O)cnc3cnc(N(C)C)nc32)c1`, the Potency is more than 9.22 µM.
As for `CN(C)C(=O)c1ccc(-c2cc(NCc3ccccc3)ncn2)cc1`, the figure is more than 46 µM; as for `O=c1c(CCc2ccccc2)nc2cncnc2n1Cc1ccccc1`, more than 46 µM; as for `COc1ccccc1-c1ccc2ncnc(N3CCOCC3)c2c1`, more than 46 µM.
As for `CCNc1ncc2nc(-c3cccs3)c(=O)n(CCC#N)c2n1`, the figure is more than 9.22 µM; as for `COc1ccccc1CNc1nc(-c2ccoc2)nc2ccccc12`, more than 46 µM.
The figure for `CCNc1ncc2nc(-c3ccccc3)c(=O)n(CCC#N)c2n1` is more than 9.22 µM.
For the compound `CS(=O)(=O)Nc1cccc(-c2nc(Nc3ccncc3)c3ccccc3n2)c1`, the Potency is more than 46 µM.
As for `O=c1c(-c2ccccc2)nc2cncnc2n1Cc1ccccc1`, the figure is more than 9.22 µM; as for `COc1ccc2[nH]cc(CCNc3ncnc4ccc(-c5ccccc5OC)cc34)c2c1`, more than 46 µM.
For the compound `COc1ccc(-c2nc3cnc(N4CCOCC4)nc3n(-c3ccc(OC)cc3)c2=O)cc1`, the Potency was more than 9.22 µM.
As for `Cc1cccc(CNc2ncncc2-c2ccccc2CN(C)C)c1`, the figure is more than 46 µM; as for `COCCn1c(=O)c(-c2ccccc2)nc2cnc(Oc3cccc(Cl)c3)nc21`, more than 9.22 µM; as for `COc1ccccc1CNc1ncncc1-c1ccccc1C(F)(F)F`, more than 46 µM.
